G9a inh: qHTS Assay for Inhibitors of Histone Lysine Methyltransferase G9a | Histone-lysine N-methyltransferase EHMT2 (Homo sapiens), Q96KQ7 | G9a H3K9 monomethylation, AlphaScreen, 2 h | Potency, µM (highest dose often 102 µM), for inactives: top-dose activity, negative = inhibition, hits mostly inhibitors | 350,000 compounds, 8.8% hits; note: % is set by controls: 0 for no effect and ±100 for the full control effect; nearly all actives have a fitted effect of over 75% in size
Target sequence (Q96KQ7 913-1193 limits assumed): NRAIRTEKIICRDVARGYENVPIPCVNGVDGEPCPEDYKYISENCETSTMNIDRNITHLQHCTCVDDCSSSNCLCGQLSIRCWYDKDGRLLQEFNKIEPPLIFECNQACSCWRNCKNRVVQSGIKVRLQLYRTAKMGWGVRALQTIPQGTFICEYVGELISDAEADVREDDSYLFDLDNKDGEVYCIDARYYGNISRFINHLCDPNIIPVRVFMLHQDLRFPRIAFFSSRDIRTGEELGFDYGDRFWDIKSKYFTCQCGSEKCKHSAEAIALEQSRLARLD
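Using a bead-based AlphaScreen, monomethylated H3K9 product from 2 h room-temperature reactions (G9a 20 nM, peptide 500 nM, SAM 20 uM) was detected with 0.5 ug/mL rabbit anti-H3K9me1 antibody.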
JMJD2A Tudor: qHTS Assay for Inhibitors of JMJD2A-Tudor Domain; 390,000 compounds, 4.4% hits; Lysine-specific demethylase 4A (Homo sapiens), O75164; Potency, µM (series often up to 114 µM), without a hit: at the top dose activity change, negative = inhibition, most hits filed as inhibitors; AID 504339, 2011; AlphaScreen JMJD2A-Tudor / H3K4me3 peptide binding; note: % is set by controls: 0 for no effect and ±100 for the full control effect; nearly all actives have a fitted effect of over 50% in size
HP1b chromo inh: HTS for Inhibitors of HP1-beta Chromodomain Interactions with Methylated Histone Tails; AlphaScreen HP1-beta / biotin-H3K9me3 peptide binding; Potency, µM (series often up to 114 µM), inactives show at the top dose activity change, negative = inhibition, most hits filed as inhibitors; 390,000 compounds, 0.56% hits; note: nearly all actives have a fitted effect of over 70% in size
Target sequence (P83916 whole entry, looked up): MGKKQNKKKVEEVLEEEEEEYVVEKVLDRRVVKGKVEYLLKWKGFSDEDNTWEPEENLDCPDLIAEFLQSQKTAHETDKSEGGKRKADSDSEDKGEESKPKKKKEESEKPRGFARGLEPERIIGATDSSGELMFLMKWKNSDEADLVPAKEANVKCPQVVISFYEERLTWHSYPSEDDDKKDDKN
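Compound inhibition of the preformed complex between 50 nM HP1-beta and 50 nM biotinylated H3K9me3 peptide was read by AlphaScreen. Buffer was PBS pH 7.4 with 0.01% Tween-20. Incubations ran 30 min at room temperature, with 10 ug/mL donor/acceptor beads.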
BAZ2B inh: qHTS Assay for Inhibitors of BAZ2B | 360,000 compounds, 4.4% hits | AlphaScreen BAZ2B-H3K14Ac peptide displacement | AID 504333, 2011 | Potency, µM (top dose mostly 114 µM), without a hit: at the top dose activity change, negative = inhibition, usual class: inhibitors; note: % is set by controls: 0 for no effect and ±100 for the full control effect; nearly all actives have a fitted effect of over 60% in size
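AlphaScreen luminescence quantifies BAZ2B engagement of H3K14Ac peptide; the protein and biotinylated peptide are both at 50 nM final, buffer PBS pH 7.4 with 0.01% Tween-20, all steps at room temperature.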
PLK1 PBD inh: qHTS for Inhibitors of PLK1-PDB (polo-like kinase 1 - polo-box domain): Primary Screen; Potency, µM, for inactives: max response, negative = inhibition, usual class: inhibitors; 360,000 compounds, 2.8% hits; Serine/threonine-protein kinase PLK1 (Homo sapiens), P53350; Plk1 PBD binding of FITC phosphopeptide, fluorescence polarization; note: series mostly up to about 57 µM; % is set by controls: 0 for no effect and ±100 for the full control effect; nearly all actives have a fitted effect of over 65% in size
VDR inh: Inhibitors of the vitamin D receptor (VDR): qHTS. Vitamin D3 receptor (Homo sapiens), P11473. VDR-SRC2-3 peptide fluorescence polarization, 2 h. Potency, µM, for the others: max response, negative = inhibition, most hits filed as inhibitors. 400,000 compounds, 0.93% hits. AID 504847, 2011; note: % is set by controls: 0 for no effect and ±100 for the full control effect
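Fluorescence polarization assay of small-molecule disruption of VDR binding to coregulator peptide SRC2-3. Compounds and controls pin-transferred, then read after 2 h incubation at ambient room temperature.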
Starred values were filed as active, the others as inactive; [ ] = dose if it differs, or a comment. A selection: hits, their analogues and other compounds. The true share with any hit is near 11%. Calls come from the whole dose curve; as a rule, active = well fitted curve in the direction sought with a large enough effect; inconclusive = small, poorly fitted or top-dose-only effect, or another doubt; inactive = no such curve, though single readings can be large; an effect the other way counts as inactive or inconclusive. Potency is the fitted concentration of half-maximal effect.

Screening O=C(O)CNC1c2ccccc2CSc2ccccc21 (centres undefined) returned JMJD2A Tudor 18µM*, HP1b chromo inh 5%, PLK1 PBD inh inconclusive and VDR inh -19%.
For CSc1ncc(/C=C2/C(=O)NC(=O)N(c3ccc(C)cc3)C2=O)cn1 the results were G9a inh 10µM*, JMJD2A Tudor -18%, HP1b chromo inh -5%, BAZ2B inh -38%, PLK1 PBD inh 9.5µM* and VDR inh 40µM*.
Screening COCC#CCN1CCCCC1c1cccnc1 (centres undefined) returned VDR inh -8%.
CN1C(=O)C(=Cc2ccc(N3CCCCCC3)o2)C(=O)N(C)C1=S was read as G9a inh 45µM*, JMJD2A Tudor inconclusive, HP1b chromo inh -50%, BAZ2B inh inconclusive, PLK1 PBD inh 62% and VDR inh 19%.
For Cc1c(F)c(F)c(COC(=O)C2C(/C=C(\Cl)C(F)(F)F)C2(C)C)c(F)c1F (centres undefined) the results were VDR inh -4%.
For O=C(c1ccccc1F)c1cn(CC(=O)N2CCOCC2)c2ccccc12 the results were G9a inh 17%, JMJD2A Tudor inconclusive, HP1b chromo inh -9%, BAZ2B inh 2%, PLK1 PBD inh inconclusive and VDR inh -19%.
`Fc1cccc(CNCCc2c[nH]c3ccccc23)c1` gave JMJD2A Tudor -15%, HP1b chromo inh 26%, BAZ2B inh inconclusive, PLK1 PBD inh -1% and VDR inh -15%.
CCOc1ccc(CN(CCc2ccc3c(c2)OCO3)Cc2cccc(OC)c2)cc1 was read as G9a inh 2.2µM*, JMJD2A Tudor 6.3µM*, HP1b chromo inh inconclusive, BAZ2B inh 32µM* and VDR inh 5%.
For CC1=CP(=O)(Oc2ccc([N+](=O)[O-])cc2)CC1 (centres undefined) the results were PLK1 PBD inh -9%.
For COc1cccc(-n2c(CNC(=O)OC(C)(C)C)n[nH]c2=S)c1 the results were G9a inh 28µM*, JMJD2A Tudor 10µM*, HP1b chromo inh 30%, BAZ2B inh 32%, PLK1 PBD inh -9% and VDR inh 3%.
For CCOc1ccc(CNCCc2ccc3c(c2)OCO3)cc1 the results were G9a inh -9%, JMJD2A Tudor -24%, HP1b chromo inh 13%, BAZ2B inh -22%, PLK1 PBD inh -10% and VDR inh 3%.
For O=C(CCc1nc(C2=CCN(Cc3cccc(Cl)c3)CC2)no1)Nc1ccccc1F the results were G9a inh -46%[59 µM], JMJD2A Tudor -34%, HP1b chromo inh 15%[57 µM], BAZ2B inh -23% and VDR inh 14%.
Screening COCc1cc(C)c(C#N)c(=S)[nH]1 returned JMJD2A Tudor 7.9µM*, HP1b chromo inh inconclusive, BAZ2B inh inconclusive, PLK1 PBD inh 27µM* and VDR inh 3%.
CNC1[C@@H](O)C(OC2C(N)C[C@H](N)[C@@H](O[C@@H]3OC(C(C)O)C(O)C(O)C3N)C2O)OC[C@]1(C)O (some centres undefined) was read as G9a inh inconclusive and VDR inh 14%.
`O=C(/C=C/c1ccccc1)NC(=S)N1C[C@H]2C[C@H](C1)c1cccc(=O)n1C2` gave G9a inh 32µM*, JMJD2A Tudor -24%, HP1b chromo inh 9%, BAZ2B inh -2%, PLK1 PBD inh inconclusive and VDR inh -11%.
`O=C(COc1ccc(S(=O)(=O)N2CCOCC2)cc1)N1CCN(Cc2ccc3c(c2)OCO3)CC1` gave G9a inh 0%, JMJD2A Tudor -16%, HP1b chromo inh 11%, BAZ2B inh 1%, PLK1 PBD inh -4% and VDR inh 1%.
For CCN1CCN(Cc2cccc(Oc3ccccc3)c2)CC1 the results were G9a inh 3.5µM*, JMJD2A Tudor 3.2µM*, HP1b chromo inh inconclusive, BAZ2B inh 32µM*, PLK1 PBD inh -14% and VDR inh -18%.
`O=C(O)c1nn(Cc2ccc(Cl)c(Cl)c2)c2ccccc12` gave VDR inh -5%.
`Brc1ccccc1` gave G9a inh 21%[59 µM], JMJD2A Tudor -10%, HP1b chromo inh 14%, BAZ2B inh 8%, PLK1 PBD inh -13% and VDR inh -12%.
O=C(/C=C/c1ccc(F)cc1)NC(=S)N1C[C@H]2C[C@H](C1)c1cccc(=O)n1C2 was read as G9a inh -16%, JMJD2A Tudor -29%, HP1b chromo inh 16%, BAZ2B inh -8%, PLK1 PBD inh -20% and VDR inh -12%.
Screening O=C1NC(=S)SC1=Cc1ccc(N(CCCl)CCCl)cc1 returned JMJD2A Tudor 32µM*, HP1b chromo inh inconclusive, PLK1 PBD inh 54% and VDR inh -27%.
Screening Cc1ccc(NC(=O)Cn2cc(C(=O)c3ccccc3)c3ccccc32)cc1 returned G9a inh -8%[59 µM], JMJD2A Tudor 40µM*, HP1b chromo inh 38%, BAZ2B inh -20% and VDR inh 6%.
`CCN(CC)C(=S)NCCc1ccccc1` gave G9a inh -4%[12.7 µM], JMJD2A Tudor -9%, HP1b chromo inh 43%, BAZ2B inh -5%, PLK1 PBD inh -24% and VDR inh 16%.
For C/C(=N\NC(N)=O)c1c(O)n(C)c(=O)n(C)c1=O the results were G9a inh inconclusive, JMJD2A Tudor 40µM*, HP1b chromo inh 28%, PLK1 PBD inh 30µM* and VDR inh -10%.

Assay outcomes from PubChem BioAssay.
